p53 reactivation: re-activators of mutant p53; H1299 p53-A138V BP100-luciferase reporter, luminescence, 24 h; Potency, µM (series often up to 92.2 µM), without a hit: at the highest dose activity change, positive = activation, hits mostly activators; 0.063% of 320,000 active; AID 504706; note: potency is the fitted concentration of half-maximal effect; % of control where 0% means no effect; nearly all actives have a fitted effect of over 45% in size
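H1299 (p53-null), stable ts p53-A138V + BP100-Luc; 1000 cells/well, Opti-MEM/10% FBS; cpd 4 pt, 1:5; 24 h, 37 deg C, 5% CO2; detection reagent 10 min RT; luminescence.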
BRCA1 expr up: increases BRCA1 expression | Potency, µM (series often up to 46.1 µM), for the others: top-dose activation, hits mostly activators | 1.1% of 380,000 active | MCF7-BRCA1-FFLuc reporter, luminescence, 48 h; response scale: scaled: vehicle 0%, 10 µM genistein 100%; note: potency is the fitted concentration of half-maximal effect; nearly all actives have a fitted effect of over 80% in size
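Compounds are tested at multiple concentrations on MCF7 BRCA1-luciferase reporter cells seeded at 2000 per well; after 48 h, a single luminescence end-point is taken and curves fitted to the normalized data.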
RORgamma inh: inhibitors of mouse ROR gamma transcriptional activity; P51450; Drosophila S2 Gal4-RORgamma UAS-luciferase reporter, 20 h; Potency, µM (highest dose often 53.6 µM), without a hit: at the highest dose activity change, negative = inhibition, hits mostly inhibitors; 5.4% of 310,000 active; note: potency is the fitted concentration of half-maximal effect; % is set by controls: 0 for no effect and ±100 for the full control effect; nearly all actives have a fitted effect of over 60% in size
Target sequence (P51450 whole entry, looked up, the tested form may be a part): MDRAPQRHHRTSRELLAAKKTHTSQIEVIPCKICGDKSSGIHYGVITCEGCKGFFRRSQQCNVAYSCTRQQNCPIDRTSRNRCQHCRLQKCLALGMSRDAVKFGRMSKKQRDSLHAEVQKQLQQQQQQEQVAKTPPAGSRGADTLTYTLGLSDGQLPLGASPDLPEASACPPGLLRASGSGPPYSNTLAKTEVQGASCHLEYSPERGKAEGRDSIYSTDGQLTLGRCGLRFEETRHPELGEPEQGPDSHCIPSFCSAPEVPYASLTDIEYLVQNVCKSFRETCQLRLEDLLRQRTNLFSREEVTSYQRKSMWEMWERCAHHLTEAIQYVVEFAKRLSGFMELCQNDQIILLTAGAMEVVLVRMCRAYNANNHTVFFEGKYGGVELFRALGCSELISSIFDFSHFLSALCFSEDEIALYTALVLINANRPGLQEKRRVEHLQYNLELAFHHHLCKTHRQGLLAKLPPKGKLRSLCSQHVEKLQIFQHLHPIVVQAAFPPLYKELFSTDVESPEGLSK
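ROR gamma transcriptional activity was tracked as Gal4-UAS luciferase output in stably transfected Drosophila Schneider cells, with compound added 1 hr before 700 uM copper sulfate induction and a 20 hr ambient-temperature incubation.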
Giardia killer: kills Giardia lamblia; Giardia lamblia trophozoite viability; activity change, % at 7.66 µM, hits read low; 0.15% of 340,000 active; AID 540267; in the data active = activity change below about -80%; inconclusive = between about -30% and that limit;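 note: parasites exposed to compound for two days anaerobically before the ATP read; % is set by controls: 0 for no effect and ±100 for the full control effect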
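Giardia lamblia trophozoites (100 cells/well) were incubated with compounds for 48 h at 37 deg C under anaerobic conditions. Viability was read as ATP content by one-step luminescence after 15-30 min at room temperature.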
ELG1 DNA repair: ELG1-dependent DNA repair inhibition. HEK293T ELG1-luciferase reporter, luminescence, 16 h; DNA damage induced by 5-fluorouridine. Potency, µM (top dose mostly 46.1 µM), for the others: top-dose activity change, negative = inhibition, actives largely listed as inhibitors. 2.3% of 330,000 active. AID 504467; note: potency is the fitted concentration of half-maximal effect; % is set by controls: 0 for no effect and ±100 for the full control effect; nearly all actives have a fitted effect of over 55% in size
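Step one: seed 2,000 cells per well. Step two: pin-transfer compound or DMSO alongside 5-fluorouridine. Step three: incubate 16 hr, 37 °C, 5% CO2. Step four: add ONE-Glo, wait 30 min, read luminescence.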
VP16 counter: Gal4-VP16 reporter inhibition counter-screen; Drosophila S2 Gal4-VP16 UAS-luciferase, luminescence, 20 h; Potency, µM (series often up to 53.6 µM), for inactives: at the top dose activity, negative = inhibition, most hits filed as inhibitors; 3.5% of 310,000 active; AID 2546;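 note: Gal4-VP16 expression switched on by copper sulfate through the metallothionein promoter; potency is the fitted concentration of half-maximal effect; % is set by controls: 0 for no effect and ±100 for the full control effect; nearly all actives have a fitted effect of over 50% in size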
Active calls of the source: *; ? = inconclusive; nt = not tested or not shown; [ ] = dose if it differs, or a comment. An excerpt weighted towards active compounds, which were near 7.6% of everything screened. Unless noted, calls come from the whole dose curve; as a rule, active = well fitted curve in the direction sought with a large enough effect; inconclusive = small, poorly fitted or top-dose-only effect, or another doubt; inactive = no such curve, though single readings can be large; an effect the other way counts as inactive or inconclusive.

SMILES	p53 reactivation	BRCA1 expr up	RORgamma inh	Giardia killer	ELG1 DNA repair	VP16 counter
CC(C)OCc1c(C(=O)Nc2nccs2)oc2ccccc12	16.1%	-16.1%	?	-2.4	?	9.9%
COc1ccc(-n2ncc3c(NCC(C)C)ncnc32)cc1	?	23.5%	39.5%	-25.7	?	-1.2%
Cc1ccc(Cn2c(C(C)Nc3nc(-c4ccc(C)cc4)cs3)nc3cc(Cl)c(Cl)cc32)cc1 (stereo not given)	nt	-12.0%	11.2µM*	6.9	40.4%	-18.6%
Cc1cccc(C)c1OCC(=O)Nc1ccccc1N1CCCCC1	2.2%	-46.2%	-44.4%	7.4	2.7%	17.8µM*
COC(=O)c1cccc(-n2c(C)cc(/C=C3\SC(=O)NC3=O)c2C)c1	nt	10µM*	nt	nt	nt	nt
CCN(Cc1ccccc1)S(=O)(=O)c1c(C(=O)N2CCCC2)c(C)n(C)c1C	-4.0%	0.0%	-16.6%	3.9	-0.8%	-7.0%
C/C(=N\NC(=O)c1ccc(C)cc1)c1c(C)[nH]n(-c2ccccc2)c1=O	-11.4%	-72.4%	1.26µM*	0.7	?	1.58µM*
O=C(NCCc1ccccc1)c1nc2nc(-c3cccs3)cc(C(F)(F)F)n2n1	27.8%	-50.7%	37.1%	20.7	?	-16.1%
CC(C)C(=O)N1CCCCCCN1C(=O)C(C)C	nt	1.1%	nt	nt	nt	nt
Cc1ccc(-c2nn(-c3ccccc3)cc2C(=O)O)o1	-0.3%	nt	24.8%	nt	?	-8.1%
CCNc1nc(NCC)nc(N/N=C/c2ccccc2)n1	0.7%	-5.8%	14.1µM*	-8.4	-4.9%	-9.5%
Cc1ccccc1N1C(=O)c2cc(N)ccc2N/C1=C\F	nt	nt	15.0%	nt	nt	-2.2%
O=C(N=Nc1c(O)n(Cc2ccccc2)c2ccccc12)c1ccncc1	5.3%	32.3%	-20.9%	-18.5	18.3µM*	-7.6%
COc1ccc(OC)c(-c2cc(C(=O)N3CCN(c4ncccn4)CC3)c3ccccc3n2)c1	-7.0%	-60.3%	?	-6.3	13µM*	-4.8%
CC1(c2ccc(Cl)cc2)NC(=S)N2C1NC(=S)N2c1ccccc1 (stereo not given)	4.9%	-30.3%	-18.5%	-13.4	19.7%	-0.7%
Cc1ccc2nc(NC(=O)CSCC(=O)OCC(=O)c3ccc(Br)cc3)sc2c1	-4.4%	-98.6%	3.16µM*	-0.3	10.9%	3.16µM*
COc1cccc(NC(=O)C2CCCN(S(=O)(=O)c3cccc4nsnc34)C2)c1 (stereo not given)	0.2%	-16.4%	38.6%	26.8	?	-9.4%
C=CCNC(=S)Nc1ccc(Br)cc1F	?	?	15.8µM*	0.9	11.0%	?
COc1ccc(OC)c(-n2c(=S)[nH]c3cc(C(=O)N(C)Cc4ccccc4)ccc3c2=O)c1	-4.2%	-5.8%	12.6µM*	3.5	-19.5%	?
c1ccc(-c2cn3nc(-c4ccccc4)c(-c4ccccc4)nc3n2)cc1	4.8%	-0.3%	22.4µM*	4.2	5.7%	-3.0%
COc1ccc(NC(=O)Cn2c(C)cc(=O)c3ccccc32)cc1	-0.9%	-42.8%	14.1%	3.9	-28.0%	?
Nc1nc(CN2CCN(C(c3ccccc3)c3ccccc3)CC2)nc(Nc2ccccc2)n1	1.7%	-29.3%	3.16µM*	7.9	?	?
S=C(NCCCn1ccnc1)Nc1ccc(Cl)cc1Cl	-4.6%	-13.8%	2.4%	6.3	1.3%	-9.1%
COc1ccc(Cc2noc(CN(C)Cc3ccc(-n4cccn4)cc3)n2)cc1OC	-3.5%	-25.6%	25.1%	?	?	-3.2%
FC(F)(F)c1cc(NC(=S)Nc2ccc3ccccc3c2)cc(C(F)(F)F)c1	nt	nt	?	nt	nt	14.1µM*
SMILES	p53 reactivation	BRCA1 expr up	RORgamma inh	Giardia killer	ELG1 DNA repair	VP16 counter
Cc1ccc(Nc2nc3nonc3[nH]c2=O)cc1	?	11.2µM*	32.8%	3.7	?	9.2%
Fc1ccccc1COc1ccc(Br)cc1CNCc1ccncc1	-6.7%	-43.6%	?	-5.5	?	?
CCCCCCNC(=O)c1cn(CC)c2cc(N3CCN(C)CC3)c(F)cc2c1=O	-1.6%	-47.1%	11.2µM*	18.2	2.5%	12.6µM*
O=C(C1CCC1)N1CCc2cc(S(=O)(=O)N3CCN(c4ccccc4)CC3)ccc21	nt	-3.1%	nt	nt	nt	nt
CNC(=O)c1nnsc1S(=O)c1ccc(Cl)cc1 (stereo not given)	-19.5%	65.9%	1.26µM*	-1.4	?	5.01µM*
CS(=O)(=O)N(CCc1ccccc1)CC(=O)N1CCCC1	1.1%	-8.8%	-1.0%	5.2	-3.4%	-14.2%
CC(/C=N/NC(=O)c1c(Br)cnn1C)=C\c1ccccc1	20.1%	53.2%	15.7%	-18.9	?	16.8%
O=C(Nc1nc(-c2cc(F)ccc2F)cs1)C1=COCCO1	20.0%	57.0%	nt	-1.5	?	nt
CCCNC(=O)c1ccc(CN2CCc3ccccc3C2)cc1	-0.8%	-3.9%	6.5%	17.9	-13.1%	-5.5%
O=C(COc1cccc2c1CCN(Cc1ccc(Br)cc1)C2=O)N1CCOCC1	-1.2%	-18.0%	30.6%	-12.7	7.3µM*	2.8%
CC(=O)c1sc(NC(=O)CN2C(=O)C3CC=CCC3C2=O)nc1-c1ccccc1 (stereo not given)	21.2%	-34.2%	nt	-14.3	0.2%	nt
COc1ccc(OC)c2sc(N(CCCN(C)C)C(=O)c3ccc(S(=O)(=O)N4CCc5ccccc5C4)cc3)nc12	25.3%	nt	nt	nt	?	nt
O=C(Nc1cccc([N+](=O)[O-])c1)C1C2/C=C\CCCCC21 (stereo not given)	3.3%	1.2%	17.2%	0.9	-7.4%	-6.0%[10 µM]
COc1cc(/C=C2\SC(=O)N(CC(=O)Nc3cccc(C)c3)C2=O)ccc1OC(C)C(=O)O (stereo not given)	nt	-9.8%	nt	-7.2	nt	nt
O=C(NCc1ccc(Cl)cc1)c1cccc(S(=O)(=O)N2CCCC2)c1	-1.2%	-33.6%	nt	11.6	?	nt
O=S(=O)(N[C@H](CO)Cc1ccccc1)c1ccc(Br)cc1F	1.5%	-3.8%	nt	5.3	?	nt
CCN(CC)C(=O)c1csc(Nc2cccc3ccccc23)n1	-4.7%	-14.8%	34.3%	-11.5	-19.0%	3.5%
COc1ccc(CN(CCC(c2ccccc2)C2CCOC(C)(C)C2)C(C)=O)cc1 (stereo not given)	-12.9%	-26.8%	4.8%	3.2	16.4µM*	-7.8%
CCOC(=O)N(C)c1c(CC)nc2c(OCc3ccccc3OC)cccn12	nt	-7.4%	nt	nt	nt	nt
O=C(Cc1ccccc1)Nc1nnc(-c2ccco2)o1	2.4%	-24.7%	2.82µM*	-13.8	-6.4%	10µM*
CCNC(=S)Nc1cc(-c2ccc(Cl)cc2)[nH]n1	13.4%	6.7%	6.31µM*	-9.1	2.2%	11.2µM*
COc1cccc(-c2nc3ccccc3c(=O)o2)c1	?	40.0%	-5.8%	2.4	?	-1.5%
O=C(O)c1cccc(NC2=Nc3cccc4cccc2c34)c1	8.6%	?	15.3%	0.4	?	17.2%
COc1cc(OC)c(OC)cc1CNC(=O)c1ccc(S(=O)(=O)N2CC(C)OC(C)C2)cc1 (stereo not given)	-0.1%	-3.6%	nt	-11.3	-13.0%	nt

Screening results deposited in PubChem BioAssay by National Center for Advancing Translational Sciences (NCATS).
